Compounds without any hit were thinned out: in the full panel of roughly 79,000, 15% have a hit. Unmarked numbers belong to inactive results. Activity calls are given as the source filed them. Rule as the data show it: active = growth inhibition above about 70%; inactive = the rest.
Experiment: NCI Yeast Anticancer Drug Screen. Data for the rad50EPP+ strain (AID 151);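 also: 0% = growth of vehicle-treated control cultures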
Details: S. cerevisiae rad50 mutant strain, at 1.2 µM, stronger effect = higher value
Summary of the method: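 Compounds were applied to the rad50EPP+ yeast strain, which bears a defined DNA repair alteration, and growth inhibition was determined relative to vehicle-treated cultures.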

Structure (SMILES) | growth inhibition [%]
CC(C)C(=O)CC(Sc1ccc(N)cc1)c1ccccc1 (stereo not given) | -5
O=[N+]([O-])c1cc(Cl)ccc1S(=O)(=O)c1ccc(Cl)cc1[N+](=O)[O-] | -6
N#CCC(=O)N/N=C(\c1ccccc1)C(c1ccccc1)C1(O)C(=O)Nc2c(Cl)ccc(Cl)c21 (stereo not given) | 2
CCC[CH2][Ge]([CH2]CCC)([CH2]CCC)[O]C(=O)C(O)c1ccccc1 (stereo not given) | -2
COc1ccc(-c2cc(-c3cc(C)cc(Cl)c3O)nc3[nH]c(=S)[nH]c(=S)c23)cc1 | 3
CCN(CC)CCCNc1ccc([N+](=O)[O-])c2nc3ccc(OC)cc3c(NCCCN(CC)CC)c12 | 0
COc1cccc(/C=C2\S/C(=N/Nc3nc(-c4ccc([N+](=O)[O-])cc4)cs3)NC2=O)c1O | 33
O=[N+]([O-])c1cc[n+]([O-])c(Cl)c1 | 8
O=S(=O)(c1ccccc1)N1CN2CN(C1)CN(S(=O)(=O)c1ccccc1)C2 | -18

Same assay, conditions: S. cerevisiae rad50 mutant strain, at 3.7 µM, stronger effect = higher value

Structure (SMILES) | growth inhibition [%]
CC(C)C(=O)CC(Sc1ccc(N)cc1)c1ccccc1 (stereo not given) | -4
O=[N+]([O-])c1cc(Cl)ccc1S(=O)(=O)c1ccc(Cl)cc1[N+](=O)[O-] | 20
N#CCC(=O)N/N=C(\c1ccccc1)C(c1ccccc1)C1(O)C(=O)Nc2c(Cl)ccc(Cl)c21 (stereo not given) | 10
CCC[CH2][Ge]([CH2]CCC)([CH2]CCC)[O]C(=O)C(O)c1ccccc1 (stereo not given) | 3
COc1ccc(-c2cc(-c3cc(C)cc(Cl)c3O)nc3[nH]c(=S)[nH]c(=S)c23)cc1 | -5
CCN(CC)CCCNc1ccc([N+](=O)[O-])c2nc3ccc(OC)cc3c(NCCCN(CC)CC)c12 | 3
COc1cccc(/C=C2\S/C(=N/Nc3nc(-c4ccc([N+](=O)[O-])cc4)cs3)NC2=O)c1O | 63
O=[N+]([O-])c1cc[n+]([O-])c(Cl)c1 | 14
O=S(=O)(c1ccccc1)N1CN2CN(C1)CN(S(=O)(=O)c1ccccc1)C2 | -15

Same assay, conditions: S. cerevisiae rad50 mutant strain, at 11.0 µM, stronger effect = higher value

Structure (SMILES) | growth inhibition
CC(C)C(=O)CC(Sc1ccc(N)cc1)c1ccccc1 (stereo not given) | 1%
O=[N+]([O-])c1cc(Cl)ccc1S(=O)(=O)c1ccc(Cl)cc1[N+](=O)[O-] | 55%
N#CCC(=O)N/N=C(\c1ccccc1)C(c1ccccc1)C1(O)C(=O)Nc2c(Cl)ccc(Cl)c21 (stereo not given) | 15%
CCC[CH2][Ge]([CH2]CCC)([CH2]CCC)[O]C(=O)C(O)c1ccccc1 (stereo not given) | 8%
COc1ccc(-c2cc(-c3cc(C)cc(Cl)c3O)nc3[nH]c(=S)[nH]c(=S)c23)cc1 | -14%
CCN(CC)CCCNc1ccc([N+](=O)[O-])c2nc3ccc(OC)cc3c(NCCCN(CC)CC)c12 | 4%
COc1cccc(/C=C2\S/C(=N/Nc3nc(-c4ccc([N+](=O)[O-])cc4)cs3)NC2=O)c1O | 89% (active)
O=[N+]([O-])c1cc[n+]([O-])c(Cl)c1 | 44%
O=S(=O)(c1ccccc1)N1CN2CN(C1)CN(S(=O)(=O)c1ccccc1)C2 | -15%

Same assay, conditions: S. cerevisiae rad50 mutant strain, at 33.0 µM, stronger effect = higher value

Structure (SMILES) | growth inhibition
CC(C)C(=O)CC(Sc1ccc(N)cc1)c1ccccc1 (stereo not given) | 6%
O=[N+]([O-])c1cc(Cl)ccc1S(=O)(=O)c1ccc(Cl)cc1[N+](=O)[O-] | 72% (active)
N#CCC(=O)N/N=C(\c1ccccc1)C(c1ccccc1)C1(O)C(=O)Nc2c(Cl)ccc(Cl)c21 (stereo not given) | 24%
CCC[CH2][Ge]([CH2]CCC)([CH2]CCC)[O]C(=O)C(O)c1ccccc1 (stereo not given) | 21%
COc1ccc(-c2cc(-c3cc(C)cc(Cl)c3O)nc3[nH]c(=S)[nH]c(=S)c23)cc1 | -15%
CCN(CC)CCCNc1ccc([N+](=O)[O-])c2nc3ccc(OC)cc3c(NCCCN(CC)CC)c12 | 9%
COc1cccc(/C=C2\S/C(=N/Nc3nc(-c4ccc([N+](=O)[O-])cc4)cs3)NC2=O)c1O | 96% (active)
O=[N+]([O-])c1cc[n+]([O-])c(Cl)c1 | 94% (active)
O=S(=O)(c1ccccc1)N1CN2CN(C1)CN(S(=O)(=O)c1ccccc1)C2 | -12%

Same assay, conditions: S. cerevisiae rad50 mutant strain, at 100.0 µM, stronger effect = higher value

Structure (SMILES) | growth inhibition
CC(C)C(=O)CC(Sc1ccc(N)cc1)c1ccccc1 (stereo not given) | 8%
O=[N+]([O-])c1cc(Cl)ccc1S(=O)(=O)c1ccc(Cl)cc1[N+](=O)[O-] | 64%
N#CCC(=O)N/N=C(\c1ccccc1)C(c1ccccc1)C1(O)C(=O)Nc2c(Cl)ccc(Cl)c21 (stereo not given) | 32%
CCC[CH2][Ge]([CH2]CCC)([CH2]CCC)[O]C(=O)C(O)c1ccccc1 (stereo not given) | 49%
COc1ccc(-c2cc(-c3cc(C)cc(Cl)c3O)nc3[nH]c(=S)[nH]c(=S)c23)cc1 | -15%
CCN(CC)CCCNc1ccc([N+](=O)[O-])c2nc3ccc(OC)cc3c(NCCCN(CC)CC)c12 | 13%
COc1cccc(/C=C2\S/C(=N/Nc3nc(-c4ccc([N+](=O)[O-])cc4)cs3)NC2=O)c1O | 94% (active)
O=[N+]([O-])c1cc[n+]([O-])c(Cl)c1 | 98% (active)
O=S(=O)(c1ccccc1)N1CN2CN(C1)CN(S(=O)(=O)c1ccccc1)C2 | -10%

Source: PubChem BioAssay (NCI)
